Measured values taken from PubChem BioAssay (EPA / NIEHS).
Calls of active or inactive are those of the source. The calls were made as follows: active = hit-call score of the fitted dose curve at least 0.9, where 1 is the maximum; inactive = score below 0.9.

What was measured:
Conditions in all cases: mRNA level, 48 h; actives raise or lower the signal
[1] = read-out: succinate dehydrogenase complex iron sulfur subunit B (SDHB), SDHB (gene 6390); test: LTEA_HepaRG_SDHB: Life Technologies and Expression Analysis (LTEA) Assay for succinate dehydrogenase complex iron sulfur subunit B (SDHB) using HepaRG (AID 2283528)
Summary of the method: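 HepaRG, 48 h exposure, 8-pt half-log series from 100 uM in 0.5% DMSO, duplicates. Readout: SDHB mRNA by Fluidigm qRT-PCR vs housekeeping genes; bidirectional fit relative to DMSO.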

[2] = read-out: Signal transducer and activator of transcription 3 (Homo sapiens) (UniProt P40763); test: LTEA_HepaRG_STAT3: Life Technologies and Expression Analysis (LTEA) Assay for Signal transducer and activator of transcription (STAT3) using HepaRG (AID 2283529)
Summary of the method: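 Differentiated human HepaRG cells in serum-free induction medium were exposed in duplicate for 48 h to eight half-log concentrations up to 100 uM in 0.5% DMSO. STAT3 mRNA was quantified by TaqMan qRT-PCR, normalized to ACTB, GAPDH and POLR2A, and fitted bidirectionally against DMSO.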

[3] = read-out: solute carrier (SLCO1B1), SLCO1B1 (gene 10599); test: LTEA_HepaRG_SLCO1B1: Life Technologies and Expression Analysis (LTEA) Assay for solute carrier (SLCO1B1) using HepaRG (AID 2283530)
Summary of the method: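 SLCO1B1 transcript read by qRT-PCR (Fluidigm arrays), normalized to three housekeeping genes, after 48 h chemical exposure of HepaRG cells; bidirectional concentration-response fitting versus 0.5% DMSO baseline. Eight-point half-log series, maximum 100 uM.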

[4] = read-out: sulfotransferase 2A1 (SULT2A1), SULT2A1 (gene 6822); test: LTEA_HepaRG_SULT2A1: Life Technologies and Expression Analysis (LTEA) Assay for sulfotransferase 2A1 (SULT2A1) using HepaRG (AID 2283531)
Summary of the method: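 HepaRG, 48 h chemical exposure, 8-pt half-log curve from 100 uM in 0.5% DMSO, duplicates. Readout: TaqMan qRT-PCR of SULT2A1 mRNA, housekeeping-normalized. Bidirectional fit vs DMSO baseline.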

[5] = read-out: Transforming Growth Factor (TGFB1), TGFB1 (gene 7040); test: LTEA_HepaRG_TGFB1: Life Technologies and Expression Analysis (LTEA) Assay for Transforming Growth Factor (TGFB1) Transporter using HepaRG (AID 2283533)
Summary of the method: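 qRT-PCR readout of TGFB1 transcript in HepaRG lysates, normalized to three housekeeping genes; gain or loss of signal fitted relative to 0.5% DMSO vehicle. Exposure: 48 h, 8-point curve from 100 uM, duplicate wells.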

TIMP1, TIMP1 (gene 7076) = test: LTEA_HepaRG_TIMP1: Life Technologies and Expression Analysis (LTEA) Assay for TIMP1 using HepaRG (AID 2283534);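 also: TaqMan qRT-PCR signal normalized to ACTB GAPDH and POLR2A housekeeping genes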
Summary of the method: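 HepaRG, 48 h exposure, 8-pt half-log series from 100 uM in 0.5% DMSO, duplicates; TIMP1 transcript by Fluidigm qRT-PCR, housekeeping-normalized; bidirectional curve fit vs DMSO baseline.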

[6] = read-out: Tumor necrosis factor receptor 1 (TNFRSF1A), TNFRSF1A (gene 7132); test: LTEA_HepaRG_TNFRSF1A: Life Technologies and Expression Analysis (LTEA) Assay for Tumor necrosis factor receptor 1 (TNFRSF1A) using HepaRG (AID 2283535)
Summary of the method: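 HepaRG, 48 h plating then 48 h chemical exposure, serum-free induction media; 8-pt CRC from 100 uM, half-log, 0.5% DMSO vehicle, duplicates. Readout: TaqMan qRT-PCR (Fluidigm), housekeeping-gene normalized; bidirectional fit vs DMSO.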

[7] = read-out: Thyroid Hormone Responsive (THRSP), THRSP (gene 7069); test: LTEA_HepaRG_THRSP: Life Technologies and Expression Analysis (LTEA) Assay for Thyroid Hormone Responsive (THRSP) using HepaRG (AID 2283536)
Summary of the method: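 Differentiated human HepaRG cells were exposed in duplicate for 48 h in serum-free induction medium to eight concentrations (top 100 uM, half-log steps, 0.5% DMSO). Expression was quantified by TaqMan qRT-PCR, normalized to ACTB, GAPDH and POLR2A, with bidirectional fitting against DMSO.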

[8] = read-out: Cellular tumor antigen p53 (Homo sapiens) (UniProt P04637); test: LTEA_HepaRG_TP53: Life Technologies and Expression Analysis (LTEA) Assay for Tumor Protein P53 (TP53) using HepaRG (AID 2283537)
Summary of the method: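 HepaRG, 48 h exposure, top 100 uM, half-log 8-point, 0.5% DMSO vehicle, duplicates. Read: TP53 mRNA by TaqMan qRT-PCR, normalised to ACTB/GAPDH/POLR2A; bidirectional fit vs DMSO.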

[9] = read-out: Transforming Growth Factor (TGFA), TGFA (gene 7039); test: LTEA_HepaRG_TGFA: Life Technologies and Expression Analysis (LTEA) Assay for Transforming Growth Factor (TGFA) using HepaRG (AID 2283532)
Summary of the method: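 Differentiated human HepaRG cells, plated 48 h then switched to serum-free induction medium, were exposed in duplicate for 48 h to 8-point half-log series from 100 uM in 0.5% DMSO. TGFA mRNA measured by qRT-PCR, normalized to ACTB/GAPDH/POLR2A, bidirectional fit versus DMSO.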

Measured: AC50

Sequence of Signal transducer and activator of transcription 3 (Homo sapiens) (P40763 whole entry, looked up): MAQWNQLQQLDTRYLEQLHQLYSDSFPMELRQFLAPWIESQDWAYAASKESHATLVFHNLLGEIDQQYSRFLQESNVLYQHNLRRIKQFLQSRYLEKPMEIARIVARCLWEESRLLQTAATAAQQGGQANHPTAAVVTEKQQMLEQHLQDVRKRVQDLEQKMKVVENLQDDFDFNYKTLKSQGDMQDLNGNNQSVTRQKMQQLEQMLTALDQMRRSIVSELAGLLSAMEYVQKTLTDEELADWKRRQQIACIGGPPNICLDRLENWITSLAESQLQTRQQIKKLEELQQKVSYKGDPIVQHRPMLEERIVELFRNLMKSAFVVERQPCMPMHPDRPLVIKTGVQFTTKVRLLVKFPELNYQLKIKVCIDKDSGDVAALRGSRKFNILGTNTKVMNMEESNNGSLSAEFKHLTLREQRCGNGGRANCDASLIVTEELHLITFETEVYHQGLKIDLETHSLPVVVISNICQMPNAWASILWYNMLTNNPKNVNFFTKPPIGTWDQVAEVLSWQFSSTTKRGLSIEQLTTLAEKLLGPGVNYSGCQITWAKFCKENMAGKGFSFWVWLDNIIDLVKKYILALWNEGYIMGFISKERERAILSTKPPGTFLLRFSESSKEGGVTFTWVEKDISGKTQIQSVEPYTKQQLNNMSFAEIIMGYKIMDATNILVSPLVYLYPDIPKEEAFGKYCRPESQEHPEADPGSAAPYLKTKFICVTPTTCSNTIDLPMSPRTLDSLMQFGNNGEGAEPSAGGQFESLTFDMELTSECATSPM
Sequence of Cellular tumor antigen p53 (Homo sapiens) (P04637 whole entry, looked up): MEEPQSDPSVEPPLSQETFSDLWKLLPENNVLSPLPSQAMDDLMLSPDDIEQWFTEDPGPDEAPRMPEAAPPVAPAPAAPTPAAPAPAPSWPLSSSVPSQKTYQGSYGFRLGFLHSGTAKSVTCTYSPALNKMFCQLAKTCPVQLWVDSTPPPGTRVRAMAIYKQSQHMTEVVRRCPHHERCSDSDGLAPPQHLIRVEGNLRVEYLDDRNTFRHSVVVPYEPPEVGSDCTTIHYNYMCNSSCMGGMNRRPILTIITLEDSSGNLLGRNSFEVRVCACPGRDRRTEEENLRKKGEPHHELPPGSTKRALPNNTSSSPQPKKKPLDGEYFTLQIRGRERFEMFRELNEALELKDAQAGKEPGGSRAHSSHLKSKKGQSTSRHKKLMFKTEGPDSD

Cc1ccccc1Cl
inactive: [1] | [2] | [3] | [4] | [5] | TIMP1, TIMP1 (gene 7076) | [6] | [7] | [8]

COc1cc(C=O)ccc1O
inactive: [1] | [2] | [3] | [4] | [9] | [5] | TIMP1, TIMP1 (gene 7076) | [6] | [7] | [8]

C=CCc1ccc(O)c(OC)c1
inactive: [1] | [2] | [3] | [4] | [9] | [5] | TIMP1, TIMP1 (gene 7076) | [6] | [7] | [8]

Nc1ccccc1N
inactive: [2] | TIMP1, TIMP1 (gene 7076)
active: [1] 85.1 µM | [3] 69.5 µM | [4] 85.9 µM | [9] 50 µM | [5] 29.6 µM | [6] 50 µM | [7] 50 µM | [8] 50 µM

CCCCCCCCCCCCCO
inactive: [1] | [2] | [3] | [4] | [9] | [5] | TIMP1, TIMP1 (gene 7076) | [6] | [7] | [8]

Cc1nc(-c2ccc3c(c2)CCN(CCC2CCC(NC(=O)/C=C/c4ccc(F)cc4)CC2)CC3)no1 (stereo unspecified)
inactive: [1] | [2] | [3] | [4] | [5] | TIMP1, TIMP1 (gene 7076) | [6] | [7] | [8]

CCOC(=O)C(C)(C)Oc1ccc(Cl)cc1
inactive: [1] | [2] | [3] | [4] | [9] | [5] | TIMP1, TIMP1 (gene 7076) | [6] | [7] | [8]

c1cc(-c2ccncc2)ccn1
inactive: [1] | [2] | [3] | [4] | [9] | [5] | TIMP1, TIMP1 (gene 7076) | [6] | [8]

Cc1cc(NC(=O)C(=O)O)cc(C)c1Oc1ccc(O)c2c1CCC2
inactive: [1] | [2] | [9] | [5] | TIMP1, TIMP1 (gene 7076) | [6] | [7] | [8]
active: [3] 50 µM | [4] 0.526 µM

CCCCCCC(=O)OCC
inactive: [1] | [2] | [4] | [9] | [5] | TIMP1, TIMP1 (gene 7076) | [6] | [7] | [8]
